Test results reported in PubChem BioAssay (Tox21).
Values without a mark were called inactive. Records with an inconclusive call do not appear. Where a call stands in place of a potency, no number is given. The source made the active and inactive calls. Unless noted, calls follow the shape of the full dose curve.

Key:
[1] = target: Thyrotropin receptor (Homo sapiens) (UniProt P16473); experiment: qHTS assay to identify small molecule agonists of the thyroid stimulating hormone receptor (TSHR) signaling pathway (AID 1224843); also: nearly all actives have a fitted effect of over 45% in size
Chain of Thyrotropin receptor (Homo sapiens) (P16473 whole entry, looked up): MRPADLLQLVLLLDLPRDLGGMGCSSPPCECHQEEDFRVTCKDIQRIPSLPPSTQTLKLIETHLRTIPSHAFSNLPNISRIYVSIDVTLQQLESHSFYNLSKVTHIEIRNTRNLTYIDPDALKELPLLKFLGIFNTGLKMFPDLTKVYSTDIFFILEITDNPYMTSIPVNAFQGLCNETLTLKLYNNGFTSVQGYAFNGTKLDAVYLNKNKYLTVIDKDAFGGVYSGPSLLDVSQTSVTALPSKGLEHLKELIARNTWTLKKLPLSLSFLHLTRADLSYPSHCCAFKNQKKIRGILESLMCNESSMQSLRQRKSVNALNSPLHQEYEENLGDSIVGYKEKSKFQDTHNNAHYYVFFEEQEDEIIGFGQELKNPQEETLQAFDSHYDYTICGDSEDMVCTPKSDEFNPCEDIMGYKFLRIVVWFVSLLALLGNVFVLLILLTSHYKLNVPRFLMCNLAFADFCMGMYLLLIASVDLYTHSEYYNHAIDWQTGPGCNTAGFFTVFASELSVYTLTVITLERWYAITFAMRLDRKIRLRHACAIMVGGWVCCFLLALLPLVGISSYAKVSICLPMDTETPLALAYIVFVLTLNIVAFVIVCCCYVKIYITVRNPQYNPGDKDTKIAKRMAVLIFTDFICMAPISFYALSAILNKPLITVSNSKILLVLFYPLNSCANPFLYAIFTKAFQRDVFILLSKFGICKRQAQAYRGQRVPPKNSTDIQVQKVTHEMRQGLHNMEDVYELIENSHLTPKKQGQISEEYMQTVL
Procedure, shortened: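 Agonist activity read as cAMP rise via d2/cryptate HTRF competition, 1 h room-temperature detection, in HEK293 cells expressing TSHR. Fifteen-point titrations, each run in triplicate, with a 30 min room-temperature incubation beforehand.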

[2] = qHTS assay to identify small molecule agonists of the hypoxia (HIF-1) signaling pathway - cell viability counter screen (AID 1224844); also: nearly all actives have a fitted effect of over 50% in size
Procedure, shortened: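 Same wells as the HIF-1 reporter screen; ME-180 cells carrying HRE-bla, 17 hr treatment at 37C; CellTiter-Glo luminescence read after 30 min at room temperature.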

[3] = qHTS assay to identify small molecule agonists of H2AX (AID 1224845; active = well fitted activation curve with a large enough effect in the signal ratio in the repeat runs, not every such curve was filed as active; the % refers to the signal ratio)
Procedure, shortened: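 Phospho-H2AX Ser139 measured by HTRF (ex 320 nm; em 665 and 620 nm) after 24 hr antibody incubation. Compounds, 15 concentrations, 0.76% DMSO, were applied to CHO-K1 cells for 3hr at 37C before lysis.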

[4] = qHTS assay to identify small molecule agonists of the hypoxia (HIF-1) signaling pathway (AID 1224846; active = well fitted activation curve with a large enough effect in the signal ratio in the repeat runs, not every such curve was filed as active; the % refers to the signal ratio)
Procedure, shortened: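 In ME-180 cells bearing an HRE-bla construct, 17 h treatment with DMSO-dissolved compounds at 37C was followed by CCF4-AM loading to quantify reporter induction.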

[5] = qHTS assay to identify small molecule agonists of H2AX - cell viability counter screen (AID 1224847);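 also: wild-type CHO-K1 cells; top concentration of the series differs between compounds; nearly all actives have a fitted effect of over 30% in size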
Procedure, shortened: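 Cells plated first: CHO-K1, 1000 per well in 10% FBS medium, incubated overnight at 37C. Then 15-point compound titration added (final DMSO 0.76%) for 3 hr. Finally CellTiter-Glo added and luminescence read.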

[6] = qHTS assay to identify small molecule antagonists of the estrogen related receptor (ERR) signaling pathway from Tox21 library (AID 1224848; active = well fitted curve in the direction sought with a large enough effect in the repeat runs; an effect the other way counts as inactive or inconclusive; also: nearly all actives have a fitted effect of over 50% in size; also: potency is read from the fitted curve at half-maximal effect)
Procedure, shortened: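 Luciferase luminescence (ONE-Glo, 30 min room temperature) was the read-out. Cells of the NTP-supplied ERR line, 2,000 per well, were given 6 h at 37 C before compound addition in DMSO and 18 h exposure at 37 C.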

[7] = qHTS assay to identify small molecule agonists of the estrogen related receptor (ERR) signaling pathway from Tox21 library (AID 1224849); conditions: ERR reporter cell line, ONE-Glo luciferase, 18 h; at 92.4 µM (top of the series) unless noted; also: nearly all actives have a fitted effect of over 15% in size
Procedure, shortened: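 Reporter cells (ERR, NTP source) treated with Tox21 10K compounds 18 h, 37 C. Readout: ONE-Glo luminescence, 30 min RT.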

[8] = qHTS RealTime-Glo MT Cell Viability Assay in HepG2 cells - 24 hour (AID 1224867; active = well fitted curve in the direction sought with a large enough effect in the repeat runs; an effect the other way counts as inactive or inconclusive; also: nearly all actives have a fitted effect of over 50% in size)
Procedure, shortened: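 Viability was tracked continuously by NanoLuc luminescence from prosubstrate reduced by living HepG2 cells, at successive time points over 40 h of compound exposure. Cells with reagent were preincubated 5 h at 37 °C before compound addition.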

[9] = qHTS RealTime-Glo MT Cell Viability Assay in HEK293 cells - 32 hour (AID 1224868; active = well fitted curve in the direction sought with a large enough effect in the repeat runs; an effect the other way counts as inactive or inconclusive; also: nearly all actives have a fitted effect of over 50% in size; also: potency is read from the fitted curve at half-maximal effect; as to activity change, negative = cytotoxic: top concentration of the series differs between compounds)
Procedure, shortened: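 Viability tracked continuously by luminescence as live cells reduce a prosubstrate for NanoLuc; HEK293 cells preincubated 5 h, compound-treated at 37 C, and read at 0, 8, 16, 24, 32 and 40 h.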

[10] = A CellTox Green Cytotoxicity Assay to monitor cytotoxicity in HEK293 cells - 0 hour (AID 1224869; active = well fitted curve in the direction sought with a large enough effect in the repeat runs; an effect the other way counts as inactive or inconclusive; also: nearly all actives have a fitted effect of over 50% in size; also: potency is read from the fitted curve at half-maximal effect)
Procedure, shortened: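 Homogeneous no-lysis format: HEK293 cell suspension mixed with CellTox Green reagent, seeded, incubated 5 h at 37 C/5% CO2, then dosed by pintool with compound in DMSO.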

| SMILES | Potency [1] | Potency [2] | Potency [3] | outcome [4] | Potency [5] | Potency [6] | activity change, positive = activation [7] | Potency [8] | Potency [9] | Potency [10] | activation [1] | activity change, negative = cytotoxicity [2] | activation (H2AX phosphorylation) [3] | activation [4] | activity change, negative = cytotoxicity [5] | activity, negative = inhibition [6] | activity change, negative = cytotoxicity [8] | activity change, negative = cytotoxic [9] | cytotoxicity [10] |
| --- | --- | --- | --- | --- | --- | --- | --- | --- | --- | --- | --- | --- | --- | --- | --- | --- | --- | --- | --- |
| Cc1occc1C(=O)Nc1ccc(C(=O)N2CCC(F)(F)/C(=C\C(=O)N3CCC(N4CCCCC4)CC3)c3ccccc32)cc1 | inactive | inactive | inactive | inactive | inactive | inactive | -12.3% [at 42.5 µM] | inactive | 10.8 µM (active) | inactive | – | – | – | – | – | – | – | – | – |
| c1cnc2c(n1)CCCC2 | inactive | inactive | inactive | inactive | inactive | inactive | 3.42% | inactive | inactive | 43.6 µM (active) | – | – | – | – | – | – | – | – | – |
| COc1cc2[nH]c(=O)[nH]c(=O)c2cc1OC | inactive | inactive | inactive | inactive | inactive | inactive | 2.16% [at 42.5 µM] | inactive | inactive | inactive | – | – | – | – | – | – | – | – | – |
| OC/C(Br)=C(\Br)CO | inactive | inactive | inactive | inactive | inactive | inactive | 1.63% | inactive | inactive | inactive | – | – | – | – | – | – | – | – | – |
| CCCCCCCCCCCCCCCCBr | – | – | – | – | – | – | 4.62% [at 19 µM] | – | – | – | -0.411% [at 19 µM] | -1.79% [at 15.8 µM] | -0.41% [at 31.6 µM] | 0.309% [at 15.8 µM] | 2.27% [at 31.6 µM] | 8.88% [at 19 µM] | 2.08% [at 15.8 µM] | 4.73% [at 15.8 µM] | -1.2% [at 15.8 µM] |
| O=Cc1c(Cl)cccc1Cl | inactive | inactive | inactive | inactive | inactive | inactive | 3.9% | inactive | inactive | inactive | – | – | – | – | – | – | – | – | – |
| COC(=O)c1cc(S(N)(=O)=O)ccc1OC | inactive | inactive | inactive | inactive | inactive | inactive | -0.548% [at 42.5 µM] | inactive | inactive | inactive | – | – | – | – | – | – | – | – | – |
| CCCC1C(CC)=CC(CC)=CN1c1ccccc1 (stereo unspecified) | inactive | inactive | inactive | inactive | inactive | 43.3 µM (active) | -47.2% | inactive | 13.8 µM (active) | inactive | – | – | – | – | – | – | – | – | – |
| N#C/C(=C1/SC[C@@H](c2ccc(Cl)cc2Cl)S1)n1ccnc1 | inactive | inactive | inactive | inactive | inactive | 23.7 µM (active) | -40.9% [at 42.5 µM] | inactive | inactive | inactive | – | – | – | – | – | – | – | – | – |
| O=C(/C=C/c1ccccc1)OCCCc1ccccc1 | inactive | inactive | inactive | inactive | inactive | inactive | – | inactive | inactive | inactive | – | – | – | – | – | – | – | – | – |
| CO[C@H]1O[C@H](CO)[C@@H](O)[C@H](O)[C@H]1O | inactive | inactive | inactive | inactive | inactive | inactive | 10.5% | inactive | inactive | inactive | – | – | – | – | – | – | – | – | – |
| CN1C(=O)CC(C)(c2ccccc2)C1=O (stereo unspecified) | inactive | inactive | inactive | inactive | inactive | inactive | 2.7% [at 42.5 µM] | inactive | inactive | inactive | – | – | – | – | – | – | – | – | – |
| C[C@]12CCC(=O)C=C1C=C[C@@H]1[C@@H]2CC[C@@]2(C)[C@H]1CC[C@@]21CCC(=O)O1 | inactive | inactive | inactive | inactive | inactive | 23.7 µM (active) | -28.3% [at 42.5 µM] | inactive | inactive | inactive | – | – | – | – | – | – | – | – | – |
| CC(=O)OCC(=O)[C@H]1CC[C@H]2[C@@H]3CCC4=CC(=O)CC[C@]4(C)[C@H]3CC[C@]12C | inactive | inactive | inactive | inactive | inactive | 21.1 µM (active) | -35.1% [at 42.5 µM] | inactive | – | inactive | – | – | – | – | – | – | – | – | – |
| C1COCO1 | inactive | inactive | inactive | inactive | inactive | inactive | -2.3% | inactive | inactive | – | – | – | – | – | – | – | – | – | – |
| CC(C)(O)c1ccccc1CC[C@@H](SCC1(CC(=O)O)CC1)c1cccc(/C=C/c2ccc3ccc(Cl)cc3n2)c1 | inactive | inactive | inactive | inactive | inactive | inactive | 1.93% [at 42.5 µM] | inactive | inactive | inactive | – | – | – | – | – | – | – | – | – |
| C=CC(=C)CCCC(C)(C)OC(C)=O | inactive | inactive | inactive | inactive | inactive | inactive | -5.77% | inactive | inactive | inactive | – | – | – | – | – | – | – | – | – |
| CC(=O)Nc1ccccc1C | inactive | inactive | inactive | inactive | inactive | inactive | -0.329% | inactive | inactive | inactive | – | – | – | – | – | – | – | – | – |
| C=CCCCCCCCCCCCCCCCC | – | – | – | – | – | – | 3.59% [at 8.39 µM] | – | – | – | -8.53% [at 8.39 µM] | 3.26% [at 6.97 µM] | -2.87% [at 14 µM] | 0.0723% [at 7.01 µM] | 0.307% [at 14 µM] | 6.89% [at 8.39 µM] | 0.0094% [at 6.97 µM] | -11.9% [at 6.97 µM] | – |
| C[Si]1(C)O[Si](C)(C)O[Si](C)(C)O1 | inactive | inactive | inactive | inactive | inactive | inactive | -9.67% | inactive | inactive | inactive | – | – | – | – | – | – | – | – | – |
